In PMC5540273 (PLoS ONE, 2017):
Where two headings read alike, the source gives them in different places.

Experiments:
[1] = test system: PIP5K1A; settings: concentration: 1 μM, replicates: in singlicate; n = 1
[2] = test system: PIP5K1C; settings: concentration: 1 μM, replicates: in singlicate; n = 1
[3] = test system: PIP5K2B; settings: concentration: 1 μM, replicates: in singlicate; n = 1
[4] = test system: T1, PIP5K2C; settings: concentration: 1 μM, replicates: in singlicate; n = 1
T1 construct: gene PIP4K2C

[5] = test system: T2, PKAC-alpha; settings: n = 1
T2 construct: gene PRKACA

[6] = test system: T3, PKAC-beta; settings: n = 1
T3 construct: gene PRKACB

[7] = test system: PKMYT1; settings: concentration: 1 μM, replicates: in singlicate; n = 1
[8] = test system: PKN1; settings: n = 1
[9] = test system: PKN2; settings: concentration: 1 μM, replicates: in singlicate; n = 1
[10] = test system: PLK1; settings: concentration: 1 μM, replicates: in singlicate; n = 1
[11] = concentration: 1 μM, replicates: in singlicate
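Further: KINOMEscan kinase panel screen.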

## Fc1ccc(-c2ncn(C3CCNCC3)c2-c2ccnc(Oc3ccc(-c4ccccc4)cc3)n2)cc1 [SB-245391]
[1]
  %Inh: 14%
[2]
  %Inh: 24%
[3]
  %Inh: 0%
[4]
  %Inh: 20%
[5]; [11]
  %Inh: 35%
[6]; [11]
  %Inh: 31%
[7]
  %Inh: 9%
[8]; [11]
  %Inh: 0%
[9]
  %Inh: 18%
[10]
  %Inh: 35%

## Cc1ccc(C(=O)Nc2ccc(Nc3ccnc4cc(-c5nccs5)ccc34)cc2O)cc1.Cl [GW494702]
[1]
  %Inh: 0%
[2]
  %Inh: 9%
[3]
  %Inh: 0%
[4]
  %Inh: 28%
[5]; [11]
  %Inh: 0%
[6]; [11]
  %Inh: 0%
[7]
  %Inh: 0%
[8]; [11]
  %Inh: 0%
[9]
  %Inh: 0%
[10]
  %Inh: 1%

## CCn1c(-c2nonc2N)nc2c(C#CC(C)(C)O)ncc(OCCCCN)c21.O=C(O)C(F)(F)F.O=C(O)C(F)(F)F [GSK507274]
[1]
  %Inh: 26%
[2]
  %Inh: 0%
[3]
  %Inh: 6%
[4]
  %Inh: 0%
[5]; 1 µM
  %Inh: 92.5%
[6]; 1 µM
  %Inh: 95.6%
[7]
  %Inh: 0%
[8]; 1 µM
  %Inh: 5%
[9]
  %Inh: 0%
[10]
  %Inh: 5%

## COc1cc2c(cc1OCCN1CCNCC1)ncc1c3ccc(C#N)cc3[nH]c21
[1]
  %Inh: 58%
[2]
  %Inh: 1%
[3]
  %Inh: 46%
[4]
  %Inh: 16%
[5]; [11]
  %Inh: 0%
[6]; [11]
  %Inh: 0%
[7]
  %Inh: 0%
[8]; [11]
  %Inh: 61%
[9]
  %Inh: 41%
[10]
  %Inh: 28%

## O=C(NC1CCN(c2ccnc(Nc3ccc(F)cc3)n2)C1)c1cc2ccccc2s1 (stereo not shown) [GSK1379716]
[1]
  %Inh: 7%
[2]
  %Inh: 60%
[3]
  %Inh: 0%
[4]
  %Inh: 42%
[5]; [11]
  %Inh: 0%
[6]; [11]
  %Inh: 0%
[7]
  %Inh: 6%
[8]; [11]
  %Inh: 0%
[9]
  %Inh: 0%
[10]
  %Inh: 7%

## O=C(O)C(F)(F)F.O=C(O)C(F)(F)F.O=c1[nH]ccc2nc(N[C@@H]3CCCNC3)nc(Nc3ccc(S(=O)(=O)N4CCOCC4)cc3)c12 [GSK2177277]
[1]
  %Inh: 72%
[2]
  %Inh: 76%
[3]
  %Inh: 94.4%
[4]
  %Inh: 89%
[5]; [11]
  %Inh: 82%
[6]; [11]
  %Inh: 86%
[7]
  %Inh: 0%
[8]; [11]
  %Inh: 85%
[9]
  %Inh: 96.1%
[10]
  %Inh: 38%

## CCCCc1nn2ncccc2c1-c1ccnc(Nc2ccc(N3CCN(C)CC3)cc2)n1 [GW684941]
[1]
  %Inh: 33%
[2]
  %Inh: 48%
[3]
  %Inh: 5%
[4]
  %Inh: 96.7%
[5]; [11]
  %Inh: 0%
[6]; [11]
  %Inh: 8%
[7]
  %Inh: 0%
[8]; [11]
  %Inh: 5%
[9]
  %Inh: 0%
[10]
  %Inh: 0%

## c1ccc(-c2n[nH]cc2Nc2ccnc3ccccc23)nc1 [GW694077]
[1]
  %Inh: 10%
[2]
  %Inh: 73%
[3]
  %Inh: 54%
[4]
  %Inh: 72%
[5]; [11]
  %Inh: 0%
[6]; [11]
  %Inh: 0%
[7]
  %Inh: 0%
[8]; [11]
  %Inh: 7%
[9]
  %Inh: 0%
[10]
  %Inh: 0%

## O=C(Nc1cccc(Oc2ccc3nc(NC(=O)C4CC4)cn3n2)c1)c1ccccc1C(F)(F)F
[1]
  %Inh: 39%
[2]
  %Inh: 33%
[3]
  %Inh: 0%
[4]
  %Inh: 34%
[5]; [11]
  %Inh: 0%
[6]; [11]
  %Inh: 34%
[7]
  %Inh: 0%
[8]; [11]
  %Inh: 0%
[9]
  %Inh: 0%
[10]
  %Inh: 0%

## O=C(Nc1cccc(-c2nn3ncccc3c2-c2ccnc(Nc3ccccc3)n2)c1)c1c(F)cccc1F [GSK198271]
[1]
  %Inh: 0%
[2]
  %Inh: 0%
[3]
  %Inh: 11%
[4]
  %Inh: 27%
[5]; [11]
  %Inh: 5%
[6]; [11]
  %Inh: 2%
[7]
  %Inh: 7%
[8]; [11]
  %Inh: 8%
[9]
  %Inh: 0%
[10]
  %Inh: 3%

## COc1cccc(C2=C(Nc3ccc(Cl)c(C(=O)O)c3)C(=O)NC2=O)c1 [SB-390769]
[1]
  %Inh: 19%
[2]
  %Inh: 60%
[3]
  %Inh: 0%
[4]
  %Inh: 28%
[5]; [11]
  %Inh: 0%
[6]; [11]
  %Inh: 6%
[7]
  %Inh: 4%
[8]; [11]
  %Inh: 0%
[9]
  %Inh: 0%
[10]
  %Inh: 0%

## COc1cc(Nc2nccc(N3CCC(NC(=O)Nc4cccc(C(C)=O)c4)C3)n2)cc(OC)c1OC (stereo not shown) [GSK1379753]
[1]
  %Inh: 0%
[2]
  %Inh: 46%
[3]
  %Inh: 5%
[4]
  %Inh: 86%
[5]; [11]
  %Inh: 0%
[6]; [11]
  %Inh: 0%
[7]
  %Inh: 0%
[8]; [11]
  %Inh: 0%
[9]
  %Inh: 0%
[10]
  %Inh: 0%

## COc1cc(Nc2nccc(-c3c(-c4cccc(NC(=O)c5c(F)cccc5F)c4)nn4ncccc34)n2)cc(OC)c1OC [GSK327238]
[1]
  %Inh: 0%
[2]
  %Inh: 19%
[3]
  %Inh: 20%
[4]
  %Inh: 93.9%
[5]; [11]
  %Inh: 44%
[6]; [11]
  %Inh: 47%
[7]
  %Inh: 8%
[8]; [11]
  %Inh: 62%
[9]
  %Inh: 13%
[10]
  %Inh: 12%

## COc1cc(Nc2nccc(N3CCC(NC(=O)c4cc5ccccc5s4)C3)n2)cc(OC)c1OC (stereo not shown) [GSK1379760]
[1]
  %Inh: 26%
[2]
  %Inh: 52%
[3]
  %Inh: 15%
[4]
  %Inh: 92.6%
[5]; [11]
  %Inh: 18%
[6]; [11]
  %Inh: 0%
[7]
  %Inh: 0%
[8]; [11]
  %Inh: 0%
[9]
  %Inh: 1%
[10]
  %Inh: 17%

## CN(C)Cc1ccc(-c2ccc3c(Nc4ccc(Oc5ccccn5)cc4)ccnc3c2)o1 [GW567148]
[1]
  %Inh: 33%
[2]
  %Inh: 18%
[3]
  %Inh: 0%
[4]
  %Inh: 49%
[5]; [11]
  %Inh: 0%
[6]; [11]
  %Inh: 0%
[7]
  %Inh: 0%
[8]; [11]
  %Inh: 0%
[9]
  %Inh: 0%
[10]
  %Inh: 0%

## COc1cccc(-c2ccc3c(NC(=O)C4CC4)n[nH]c3n2)c1 [SB-710903]
[1]
  %Inh: 58%
[2]
  %Inh: 65%
[3]
  %Inh: 20%
[4]
  %Inh: 64%
[5]; [11]
  %Inh: 0%
[6]; [11]
  %Inh: 0%
[7]
  %Inh: 8%
[8]; [11]
  %Inh: 0%
[9]
  %Inh: 0%
[10]
  %Inh: 0%
